Where “and” joins values, the source holds several entries; their conditions need not be identical. Equal entries are not always repeated. About 83,000 compounds went through this panel and 20% of them were active in at least one assay; those are over-represented in the sample as a whole.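 Growth was measured after 48 h exposure to one concentration of compound in 96-well plates. Values under 10 count as active.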 Unmarked numbers belong to inactive results. Calls of active or inactive are those of the source.

This note sets out measurements from PubChem BioAssay (NCI).

This assay has as its system HL-60(TB) leukemia. The assay is described as follows: NCI-60 one-dose screen, 48 h (100 = growth as untreated, 0 = no growth, -100 = all killed). Particulars: 10 µM unless noted.
In the case of `CC(C)[N+](C)(C)CC(O)COc1cccc2ccccc12` (stereo unspecified), the growth was 126%.

As to `N#Cc1ccc(NC(=O)c2ccc3cccnc3c2O)cc1`, the growth was 4.59% (active).

`O=c1c2ccccc2oc2ccc(OCCCCCN3CCCCCC3)cc12`: the growth is 38%.

As to `COCCc1ccc(OCC(O)CNC(C)C)cc1` (stereo unspecified), the growth is 94.2%.

As for `O=c1[nH]nnc2cc(Cl)ccc12`, the growth is 108% and 100%.

As to `Clc1ccc(-c2nnc(COc3ccc(C4=NNC(c5ccco5)C4)cc3)o2)cc1` (stereo unspecified), the growth is 79.6%.

With `O=C1C(=O)c2ccccc2C(O)=C1CCCc1ccc(C2CCCCCC2)cc1`, the growth is 45.6%.

Consider `CCN1C[C@@H](C)n2c(c(O)c3c(=O)n(Cc4ccc(F)c(Cl)c4)nc(C(=O)NC)c32)C1=O`, for which the growth is 36.7%.

In the case of `O=C1c2ccccc2C(=O)c2c1oc1c2c(=O)[nH]c2ccccc21`, the growth was 2.26% (active).

As for `O=C(NCc1cn(Cc2cccc(Oc3ccccc3)c2)nn1)c1cccnc1Nc1ccccc1`, the growth is 32%.

As to `Cc1ccc(/C=C2\Oc3cc(OCC(=O)c4ccc(Cl)cc4)ccc3C2=O)cc1`, the growth is 50.7%.

`OCCN1CCN(CCCN2c3ccccc3Sc3ccc(Cl)cc32)CC1`: the growth was 85.8% and 73.9%.

Take `CCOC(=O)[C@]1(Br)CC[C@@]1(Br)C(=O)OCC`: the growth was 47.7%.

`CCNC(=O)c1ccc2c(c1)nc(-c1ccc(Cl)cc1)n2-c1cc(C(C)(C)C)[nH]n1`: the growth was 4.73% (active).

As to `CCOC(=O)c1cnc2c(OC)ccc(OC)c2c1Cl`, the growth was 127%.

Regarding `COc1cc2cc(Oc3ccc(NC(=O)Nc4ccc(Cl)c(Cl)c4)cc3)c(C)nc2cc1OC`, the growth is 9.64% (active).

Regarding `COc1ccc(-c2nc(NN)c3c(C)nn(-c4ccc(F)cc4)c3n2)cc1`, the growth is 0.613% (active).

Regarding `O=C(Nc1ccc(I)cc1F)c1cc(Br)ccc1O`, the growth is -31.3% (active).

As for `O=S(=O)(NCCCNc1cc(-c2c(-c3cccc(O)c3)nc3sccn23)ccn1)c1cccc(Cl)c1`, the growth is 17.7%.

On to `CSc1nnc(-c2cc3c([nH]c4ccccc43)c(-c3cccc(O)c3)n2)n1-c1ccccc1`, for which the growth is 7.59% (active).

Take `O=C(c1ccccc1)C(O)C(Br)(CBr)c1ccccc1` (stereo unspecified): the growth is 65.4%.

Turning to `C=C1C(=O)O[C@H]2[C@H]1CC/C(COC(=O)NCc1cc3ccccc3[nH]1)=C\CC[C@@]1(C)O[C@@H]21`, the growth was -51.4% (active).

In the case of `CN1CC[C@@H](c2c(O)cc(O)c3c(=O)cc(-c4ccccc4Cl)oc23)[C@@H](O)C1`, the growth is -29.1% (active).

In the case of `C/C(=N\N=C(/C)c1cccc([N+](=O)[O-])c1)c1cccc([N+](=O)[O-])c1`, the growth was 125%.

Regarding `COc1cc2cc(Oc3ccc(NC(=O)Nc4cc(C(F)(F)F)cc(C(F)(F)F)c4)cc3)c(C)nc2cc1OCCN1CCOCC1`, the growth was 1.68% (active).

Consider `C#CCC(C(=O)OCC)C(=O)OCC`, for which the growth was 101%.
